Experiments:
[1] = system: Schistosoma mansoni schistosomula (NMRI); assay: phenotypic severity score (0-4); higher = more antischistosomal effect, active = 2 or more; settings: 10 µM
[2] = system: Schistosoma mansoni schistosomula (Liberian); assay: drug effect (1 - score/DMSO control score) (fraction); higher = more antischistosomal effect, active = 0.5 or more; extreme values may be limits of the assay; settings: 10 µM
Procedure, shortened: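 Drug effect was calculated by comparing the mean score of the test wells with the mean score of the DMSO wells, and any negative value was set to zero. Duplicate wells of 50 Liberian-strain S. mansoni schistosomula, mechanically transformed from cercariae and pre-incubated at least 12 h, received 10 µM compound in Medium 199 with 5% FCS at 37 °C, 5% CO2, with 0.1% DMSO in the comparison wells. Visual scoring at 10× took place at 24, 48 and 72 h on a quarter-point scale from 3 (normal) to 0 (dead), and a plate counted only if its DMSO wells averaged at least 2.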

[3] = system: Schistosoma mansoni schistosomula (LE); assay: XTT viability relative to DMSO control; higher = more viable (less active); settings: 72 h; 10 µM
Protocol: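 XTT/PMS was then added for a further 24 h (72 h total) and A450 was read. % viability = (sample - heat-killed control)/(DMSO control - heat-killed control) x 100, from duplicate wells in two independent experiments.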
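Throughout, for phenotypic severity score (0-4): visual microscopic scoring of shape, motility and density changes versus 0.5% DMSO solvent controls, one point per descriptor, degeneracy or death scored 4, mean of duplicate wells.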

Cc1cc(OCC(=O)Nc2ccc(C(C)C)cc2)n(C)c(=O)c1C#N
inactive: phenotypic severity score ([1]; 24 h) 0 | phenotypic severity score ([1]; 48 h) 0 | phenotypic severity score ([1]; 72 h) 0 | drug effect ([2]; 24 h) 0.1 | drug effect ([2]; 48 h) 0.0556 | drug effect ([2]; 72 h) < 0

CN1CCC(c2cc(-c3ccncc3)c(-c3ccc(F)cc3)[nH]2)CC1
inactive: phenotypic severity score ([1]; 24 h) 0 | phenotypic severity score ([1]; 48 h) 0 | phenotypic severity score ([1]; 72 h) 0 | drug effect ([2]; 24 h) < 0 | drug effect ([2]; 48 h) 0.0556 | drug effect ([2]; 72 h) 0.111

Cc1cc(Nc2ccncc2)n2nc(C)c(-c3ccccc3Cl)c2n1
inactive: phenotypic severity score ([1]; 24 h) 0 | phenotypic severity score ([1]; 48 h) 0 | phenotypic severity score ([1]; 72 h) 0 | drug effect ([2]; 24 h) 0.1 | drug effect ([2]; 48 h) 0.135 | drug effect ([2]; 72 h) 0.167

NCCN(C(=O)c1ccc(Cl)cc1Cl)c1ccc(OCc2ccc(Cl)cc2)cc1
inactive: phenotypic severity score ([1]; 24 h) 0 | phenotypic severity score ([1]; 48 h) 0 | phenotypic severity score ([1]; 72 h) 0 | drug effect ([2]; 24 h) 0.4 | drug effect ([2]; 48 h) 0.333 | drug effect ([2]; 72 h) 0.312

COc1ccc(Oc2ccc([C@@H](C)N(C)c3ncc4c(N)nc(N)nc4n3)cc2)cc1
active: phenotypic severity score ([1]; 24 h) 4 | phenotypic severity score ([1]; 48 h) 4 | phenotypic severity score ([1]; 72 h) 4 | drug effect ([2]; 24 h) 0.526 | drug effect ([2]; 48 h) 0.5 | drug effect ([2]; 72 h) 0.5

Cc1cc(C)c2cc(C(=O)NC3CCCCCCC3)[nH]c2c1
inactive: phenotypic severity score ([1]; 24 h) 0 | phenotypic severity score ([1]; 48 h) 1 | phenotypic severity score ([1]; 72 h) 0 | drug effect ([2]; 24 h) 0.316 | drug effect ([2]; 48 h) 0.333 | drug effect ([2]; 72 h) 0.438

O=C(Nc1cccc(-c2ccc(NCCCN3CCCC3)nc2)c1)c1ccccc1
active: phenotypic severity score ([1]; 48 h) 2 | phenotypic severity score ([1]; 72 h) 4 | drug effect ([2]; 72 h) 0.515
inactive: phenotypic severity score ([1]; 24 h) 1 | drug effect ([2]; 24 h) 0.2 | drug effect ([2]; 48 h) 0.459

CS(=O)(=O)Cc1nc2ccccc2oc1=O
inactive: phenotypic severity score ([1]; 24 h) 0 | phenotypic severity score ([1]; 48 h) 0 | phenotypic severity score ([1]; 72 h) 0 | drug effect ([2]; 24 h) 0.182 | drug effect ([2]; 48 h) 0.45 | drug effect ([2]; 72 h) 0.455

CCN(CC)S(=O)(=O)c1ccc(C(=O)Nc2cc(C)nn2-c2nc(C)c(C)c(=O)[nH]2)cc1
inactive: phenotypic severity score ([1]; 24 h) 0 | phenotypic severity score ([1]; 48 h) 0 | phenotypic severity score ([1]; 72 h) 0 | drug effect ([2]; 24 h) 0.1 | drug effect ([2]; 48 h) < 0 | drug effect ([2]; 72 h) < 0

COC(=O)c1c(NC(=O)c2c(F)c(F)c(F)c(F)c2F)sc2c1CCCCC2
active: phenotypic severity score ([1]; 24 h) 2 | phenotypic severity score ([1]; 48 h) 4 | phenotypic severity score ([1]; 72 h) 4 | drug effect ([2]; 24 h) 1 | drug effect ([2]; 48 h) 1 | drug effect ([2]; 72 h) 1

CN1CCN(c2cc(-c3ccc(F)cc3)nc(-c3ccncc3)n2)CC1
inactive: phenotypic severity score ([1]; 24 h) 0 | phenotypic severity score ([1]; 48 h) 0 | phenotypic severity score ([1]; 72 h) 0 | drug effect ([2]; 24 h) 0.182 | drug effect ([2]; 48 h) 0.35 | drug effect ([2]; 72 h) 0.345

CCc1ccc(S(=O)(=O)Nc2cc(CN3CCN(CCC(C)C)CC3)ccc2C)cc1
inactive: phenotypic severity score ([1]; 24 h) 1 | drug effect ([2]; 24 h) 0.25 | drug effect ([2]; 48 h) 0.444
active: phenotypic severity score ([1]; 48 h) 2 | phenotypic severity score ([1]; 72 h) 4 | drug effect ([2]; 72 h) 0.5

O=C(NCCN1CCCC1)c1cc(NCCCCN2CCC(F)(F)CC2)nc2ccc(Cl)cc12
active: phenotypic severity score ([1]; 24 h) 2 | phenotypic severity score ([1]; 48 h) 4 | phenotypic severity score ([1]; 72 h) 4 | drug effect ([2]; 72 h) 0.562
inactive: drug effect ([2]; 24 h) 0.3 | drug effect ([2]; 48 h) 0.389

CC(C)c1ncc(-c2ccncc2)c([C@H]2CC[C@H](CNC(=O)c3cccnc3)CC2)n1
inactive: phenotypic severity score ([1]; 24 h) 0 | phenotypic severity score ([1]; 48 h) 0 | phenotypic severity score ([1]; 72 h) 0 | drug effect ([2]; 24 h) 0.05 | drug effect ([2]; 48 h) 0.0811 | drug effect ([2]; 72 h) 0.111

CCCCCCCCCCCCCCCCOP(=O)([O-])OCC[N+](C)(C)C
inactive: phenotypic severity score ([1]; 24 h) 0 | phenotypic severity score ([1]; 48 h) 0 | phenotypic severity score ([1]; 72 h) 0 | drug effect ([2]; 24 h) 0.05 | drug effect ([2]; 48 h) 0.243 | drug effect ([2]; 72 h) 0.273

CO[C@H]1/C=C/O[C@@]2(C)Oc3c(C)c(O)c4c(O)c(/c(=C/NN5CCN(C)CC5)c(O)c4c3C2=O)=N\C(=O)/C(C)=C\C=C/[C@H](C)[C@H](O)[C@@H](C)[C@@H](O)[C@@H](C)[C@H](OC(C)=O)[C@@H]1C
inactive: phenotypic severity score ([1]; 24 h) 0 | phenotypic severity score ([1]; 48 h) 0 | phenotypic severity score ([1]; 72 h) 0 | drug effect ([2]; 24 h) 0.0455 | drug effect ([2]; 48 h) 0.05 | drug effect ([2]; 72 h) 0.105

CCNC(=O)C(C)Nc1nc(-c2cccnc2)nc2sc(C)c(C)c12 (stereo unspecified)
inactive: phenotypic severity score ([1]; 24 h) 0 | phenotypic severity score ([1]; 48 h) 0 | phenotypic severity score ([1]; 72 h) 0 | drug effect ([2]; 24 h) < 0 | drug effect ([2]; 48 h) < 0 | drug effect ([2]; 72 h) 0.111

O=C(c1cc2ccccc2o1)N1CCN(Cc2ccc3c(c2)OCO3)CC1
inactive: phenotypic severity score ([1]; 24 h) 0 | phenotypic severity score ([1]; 48 h) 0 | phenotypic severity score ([1]; 72 h) 0 | drug effect ([2]; 24 h) 0.182 | drug effect ([2]; 48 h) 0.15 | drug effect ([2]; 72 h) 0.236

CC(Oc1ccccc1)C(=O)Nc1nc(-c2ccccn2)cs1 (stereo unspecified)
active: phenotypic severity score ([1]; 24 h) 2 | phenotypic severity score ([1]; 72 h) 4 | drug effect ([2]; 48 h) 0.5 | drug effect ([2]; 72 h) 0.625
inactive: phenotypic severity score ([1]; 48 h) 0 | drug effect ([2]; 24 h) 0.297

COc1ccc(N(CCc2cccc(C)n2)C(=O)C2CCCCC2)cc1
active: phenotypic severity score ([1]; 48 h) 2
inactive: phenotypic severity score ([1]; 24 h) 0 | phenotypic severity score ([1]; 72 h) 1 | drug effect ([2]; 24 h) 0.15 | drug effect ([2]; 48 h) 0.2 | drug effect ([2]; 72 h) 0.111

COc1cc2ncnc(NC3CCN(Cc4ccccc4)CC3)c2cc1OC
inactive: phenotypic severity score ([1]; 24 h) 0 | phenotypic severity score ([1]; 48 h) 0 | phenotypic severity score ([1]; 72 h) 0 | drug effect ([2]; 24 h) 0.1 | drug effect ([2]; 48 h) 0.135 | drug effect ([2]; 72 h) 0.0556

CC[P](CC)(CC)=[Au][S][C@H]1O[C@@H](COC(C)=O)[C@H](OC(C)=O)[C@@H](OC(C)=O)[C@@H]1OC(C)=O
active: phenotypic severity score ([1]; 24 h) 4 | phenotypic severity score ([1]; 48 h) 4 | phenotypic severity score ([1]; 72 h) 4 | drug effect ([2]; 24 h) 1 | drug effect ([2]; 48 h) 1 | drug effect ([2]; 72 h) 1

Brc1cncc(-c2cc(NCCCn3ccnc3)nc(-c3ccccc3)n2)c1
inactive: phenotypic severity score ([1]; 24 h) 1 | drug effect ([2]; 24 h) 0.273
active: phenotypic severity score ([1]; 48 h) 4 | phenotypic severity score ([1]; 72 h) 4 | drug effect ([2]; 48 h) 0.65 | drug effect ([2]; 72 h) 0.673

Cc1cnc(CCNC(=O)c2cc(-c3ccc(Cl)cc3)cs2)[nH]1
active: drug effect ([2]; 72 h) 0.509
inactive: phenotypic severity score ([1]; 24 h) 1 | phenotypic severity score ([1]; 48 h) 1 | phenotypic severity score ([1]; 72 h) 0 | drug effect ([2]; 24 h) 0.136 | drug effect ([2]; 48 h) 0.45

Cc1ccc(S(=O)(=O)n2cc(-c3ccnc(N)c3)c3cc(Br)cnc32)cc1
inactive: drug effect ([2]; 24 h) 0.45
active: phenotypic severity score ([1]; 24 h) 2 | phenotypic severity score ([1]; 48 h) 3 | phenotypic severity score ([1]; 72 h) 3 | drug effect ([2]; 48 h) 0.568 | drug effect ([2]; 72 h) 0.515

O=C(c1ccc(F)cc1)N(CCNc1ccccc1)c1ccccc1
inactive: phenotypic severity score ([1]; 24 h) 1 | phenotypic severity score ([1]; 48 h) 0 | phenotypic severity score ([1]; 72 h) 1 | drug effect ([2]; 24 h) 0.135 | drug effect ([2]; 48 h) 0.167 | drug effect ([2]; 72 h) 0.25

CC(C)(C)n1nc(Cc2ccc(F)c(Cl)c2)c2c(N)ncnc21
98.7%: XTT viability [3]
inactive: phenotypic severity score ([1]; 24 h) 0 | phenotypic severity score ([1]; 48 h) 0 | phenotypic severity score ([1]; 72 h) 0 | drug effect ([2]; 24 h) 0.0811 | drug effect ([2]; 48 h) 0.167 | drug effect ([2]; 72 h) 0.188

CC(C)C(C(=O)Nc1ccc(S(=O)(=O)N(C)C)cc1)c1ccc(Cl)cc1 (stereo unspecified)
active: phenotypic severity score ([1]; 24 h) 2 | phenotypic severity score ([1]; 48 h) 4 | phenotypic severity score ([1]; 72 h) 4 | drug effect ([2]; 24 h) 0.955 | drug effect ([2]; 48 h) 0.85 | drug effect ([2]; 72 h) 1
29.5%: XTT viability [3]

Oc1c(I)cc(I)c2cccnc12
6.58%: XTT viability [3]
active: phenotypic severity score ([1]; 24 h) 2 | phenotypic severity score ([1]; 72 h) 2
inactive: phenotypic severity score ([1]; 48 h) 1 | drug effect ([2]; 24 h) 0.1 | drug effect ([2]; 48 h) 0.135 | drug effect ([2]; 72 h) 0.333

Cc1nn(C(=O)Nc2cccc(C(F)(F)F)c2)c(C)c1Sc1ncccn1
137%: XTT viability [3]
inactive: phenotypic severity score ([1]; 24 h) 0 | phenotypic severity score ([1]; 48 h) 0 | phenotypic severity score ([1]; 72 h) 0 | drug effect ([2]; 24 h) 0.15 | drug effect ([2]; 48 h) 0.167 | drug effect ([2]; 72 h) 0.312

O=C(C1CCN(c2nnc(-n3cccc3)s2)CC1)N1CCC(Cc2ccccc2)CC1
inactive: phenotypic severity score ([1]; 24 h) 1 | phenotypic severity score ([1]; 48 h) 1 | phenotypic severity score ([1]; 72 h) 0 | drug effect ([2]; 24 h) 0.0526 | drug effect ([2]; 48 h) 0.111 | drug effect ([2]; 72 h) < 0
103%: XTT viability [3]

Reference: the supplement of paper PMC6805474
